Experimental data: PubChem BioAssay AID485297 (National Center for Advancing Translational Sciences (NCATS), 2010)
The whole screen tested about 320,000 compounds, of which about 9,100 (2.8%) were called active. Entries that show only a call come without a potency. About 3% were inconclusive and are not listed. The full list was thinned out, with actives kept by preference. Unmarked numbers belong to inactive results. The call rests on the fitted dose curve; in most records, active means well fitted activation curve with a large enough effect; inconclusive means small, poorly fitted or top-dose-only effect; inactive means no such curve, though single readings can be large or run the other way.

Assay: qHTS Assay for Rab9 Promoter Activators; further: nearly all actives have a fitted effect of over 60% in size
Conditions: Huh7 Rab9 promoter-luciferase reporter, luminescence, 24 h; series mostly up to 9.22 µM
How it was run: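 Rab9 promoter-driven luciferase in stably transfected Huh7 cells; 1500 cells/well rested 2 h, exposed to compound in DMSO for 24 h at 37 °C, 5% CO2. Luminescence read 10 min after adding luciferase reagent at ambient temperature.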
Potency means the concentration at half of the fitted maximal effect.

Compound | Potency | activation, negative = inhibition
O=C(NC1=NCCS1)c1ccc(Cl)s1 | 3980 nM (active) | 
COc1ccc(NC(=O)Cn2cc(C(=O)c3ccncc3)c(=O)c3cc(C)ccc32)cc1Cl | inactive | 
O=C(Nc1cccc(CCc2ccccn2)c1)c1ccc(Cl)cc1 | inactive | 
CCN(CC(=O)NCCc1ccccc1)S(=O)(=O)c1ccc(C)cc1 | inactive | 
Cc1cnc(NC(=O)c2ccc(Cl)nc2)s1 | 2820 nM (active) | 
Nc1ccc(-c2nnc(-c3ccc(-c4ccccc4)cc3)o2)cc1 | 2510 nM (active) | 
COc1ccccc1OCC(=O)OCn1c(SC)nnc(C)c1=O | inactive | 
CC1(C)O[C@@H]2[C@H](O1)[C@@H](CO)O[C@H]2n1c(N2CCCCC2)nc2c(N)ncnc21 | inactive | 
Cc1ccc(CC(=O)Nc2ccc(S(=O)(=O)N3CCOCC3)cc2)cc1C | inactive | 
CC1CN/C(=C\C(=O)c2ccc(Br)cc2)C(=O)N1 (stereo not drawn) | 501 nM (active) | 
CN(C)c1ccnc2sc(C(=O)c3ccccc3)c(N)c12 | 2820 nM (active) | 
COc1ccccc1N1CCN(/N=C/c2ccc(O)cc2O)CC1 | 3160 nM (active) | 
O=C(CN1CCCCCC1)Nc1ccc(Br)cc1[N+](=O)[O-] | inactive | 
Cn1c2cc(B(O)O)sc2c2cnn(Cc3ccccc3F)c(=O)c21 | inactive | 
O=C(CN1C2=NCCN2c2ccccc21)c1cccs1 | inactive | 
CCOc1ccccc1NC(=O)NC1CCCCCCC1 | inactive | 
Cc1ccnc(NC(=O)CCCOc2ccccc2)c1 | inactive | 
CCOc1ccc(NC(=O)c2cccc3c2C(=O)N(CC2CCCO2)C3)cc1 (stereo not drawn) | inactive | 
COc1ccc(CCNC(=O)COC(=O)c2cc(=O)c3ccccc3o2)cc1 | inactive | 
CCc1cccc(C)c1NC(=O)COC(=O)CC1CCCC1 | inactive | 
CC(=O)Nc1ccc(-c2csc(NC=C3C(=O)OC(C)(C)OC3=O)n2)cc1 | inactive | 
COc1ccc(-c2cn3ccc(C)cc3n2)cc1 | 112 nM (active) | 
O=C(Nc1nnc(CCN2CCCCC2)s1)c1cccc(Cl)c1 | inactive | 

Compound | Potency | activation, negative = inhibition
O=C(O[C@H]1[C@H](Cc2ccccc2)NS(=O)(=O)[C@H]2C[C@@H]3C=C[C@]12O3)c1ccc([N+](=O)[O-])cc1 | inactive | 
CCN(CC)CCn1c2c(c(SCC(=O)Nc3nc4ccccc4s3)nc1=O)CCCC2 | inactive | 
Cc1ccc(NC(=O)CN(C)C(=O)COC(=O)c2nccnc2N)cc1 | inactive | 
CCOC(=O)c1c(C)[nH]c(C(=O)OCC(=O)N2CCCC2=O)c1C | inactive | 
CN(Cc1ccccc1)C(=O)CSc1nc2ccccc2[nH]1 | inactive | 
Cc1ccc(-n2nc3cc(Cl)c(NC(=O)c4ccco4)cc3n2)cc1 | 3550 nM (active) | 
CCOc1ccc(NC(=O)CN(C)C(=O)CCSc2ccc(F)cc2)cc1OCC | inactive | 
NS(=O)(=O)c1ccccc1NC(=O)c1c(O)c2ccccc2[nH]c1=O | 447 nM (active) | 
COc1ccc(CNC(=O)c2ccc(NS(=O)(=O)c3ccc4[nH]c(=O)[nH]c4c3)cc2)cc1OC | inactive | 
Brc1ccc(CN2CC[C@H]3C=CCc4cccc(c43)C2)cc1 | inactive | 
COc1ccc(N2C(=O)CC(Nc3ccc(F)cc3)C2=O)c([N+](=O)[O-])c1 (stereo not drawn) | inactive | 
CC1CC1C(=O)OCC(=O)Nc1cccc(F)c1 (stereo not drawn) | inactive | 
CCC1(C)CC(=O)NC1=O (stereo not drawn) | inactive | 
Cc1ccnc(NC(=O)CNC(=O)c2ccccc2)c1 | inactive | 
CCc1ccccc1NC(=O)CSc1nnc(-c2ccncc2)o1 | inactive | 
O=C1CCN(C(=S)NCCc2ccccc2)CC1 | inactive | 
Cc1cc(NC(=O)CSc2nc3c(cc2C#N)CCCCC3)no1 | 2000 nM (active) | 
CCOC(=O)N1CCC(NC(=O)CCc2ccccc2)CC1 | inactive | 
COc1ccc2[nH]cc(CCN3C(=O)c4ccc(C(=O)O)cc4C3=O)c2c1 | 1000 nM (active) | 
CN(Cc1ccccc1)C(=O)CCc1ccccc1 | inactive | 
CC(=O)c1ccc(NC(=O)c2cc(-c3cccs3)on2)cc1 | inactive | 
CCC(=O)c1c[nH]c(C(=O)NCC2CCCO2)c1 (stereo not drawn) | inactive | 
Cc1ccc(C)c(NC(=O)CCC(=O)NNC(=O)c2cccs2)c1 | inactive | 

Compound | Potency | activation, negative = inhibition
CN(CC(=O)NC(=O)Nc1ccccc1F)Cc1ccccc1 | inactive | 
O=C(NNC(=O)c1cc(S(=O)(=O)N2CCCCC2)ccc1Cl)c1ccccc1O | inactive | 
CC(C)CCN1CCC(C)(NC(=O)c2ccccc2)C1=O (stereo not drawn) | inactive | 
O=C(CNS(=O)(=O)c1ccc2ccccc2c1)Nc1ccc(F)c(F)c1F | inactive | 
O=C(Nc1cccc(-n2cnnn2)c1)c1cccnc1 | inactive | 
CC(Sc1nnc(-c2cccs2)n1C1CC1)C(=O)NCC1CCCO1 (stereo not drawn) | inactive | 
O=C(Nc1cc(C(F)(F)F)ccc1Cl)c1cc(C2CC2)on1 | inactive | 
O=C1C2C3C=CC(C3)C2C(=O)N1c1ccc(-c2nc3ccccc3c(=O)o2)cc1 (stereo not drawn) | inactive | 
COc1ccc(-c2nc(SCC(=O)N3CCCC3)n[nH]2)cc1 | inactive | 
COc1cccc(CC(=O)Nc2nc(-c3ccc(OC)c(OC)c3)cs2)c1 | inactive | 
Cc1cc(C)nc(Nc2cc([N+](=O)[O-])ccc2C)n1 | inactive | 
COc1ccc(-n2c(-c3ccc(OC)c(OC)c3)n[nH]c2=S)cc1 | inactive | 
Cc1ccc(C(=O)Nc2c(C#N)c(C)c(C)n2Cc2ccccc2)cc1 | inactive | 
CCOc1ccccc1NC(=O)Cc1cccs1 | inactive | 
Cc1cccc(-n2cnc(C(=O)Nc3cccnc3)c2)n1 | 2240 nM (active) | 
COCC1CCCN(Cc2nc(-c3ccc4c(c3)OCO4)no2)C1 (stereo not drawn) | 3160 nM (active) | 
CC1CCCCC12NC(=O)N(CC(=O)OCC(=O)NCc1ccc(F)cc1)C2=O (stereo not drawn) | inactive | 
CC(CCc1ccccc1)NC(=O)c1cnc(Cl)c(Cl)c1 (stereo not drawn) |  | -1.69% [at 1.84 µM]
CCOC(=O)c1sc(=NC(=O)c2ccc(Br)cc2)n(C)c1C | inactive | 
O=C(OC1CCCCC1=O)c1cccc(S(=O)(=O)NCc2ccccc2)c1 (stereo not drawn) | inactive | 
C/C(=N\NC(=O)C(N)=O)c1ccc2c(c1)OCCO2 | inactive | 
O=C(NCc1cccc(Cl)c1)C1=CC=CN2CCS(=O)(=O)N=C12 | inactive | 
